# Measurements: PubChem BioAssay (NCATS)
# Values without a mark were called inactive. Inconclusive results are not listed. A call without a number means that no potency is given here. Activity calls are given as the source filed them. Unless noted, calls come from the whole dose curve; as a rule, active = well fitted curve in the direction sought with a large enough effect; inconclusive = small, poorly fitted or top-dose-only effect, or another doubt; inactive = no such curve, though single readings can be large; an effect the other way counts as inactive or inconclusive.
# Assays:
# [1] = HTS Assay for Allosteric Antagonists of the Human D2 Dopamine Receptor: Hit Validation in HTRF (AID 624455)
# Summary of the method: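 HTRF read-out; cells stably expressing D1 receptor; hits scored for inhibition of D1-mediated response. Primary screen: calcium flux, force-coupled inducible Hek293 Trex D2 line, antagonism vs EC80 dopamine.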
# [2] = qHTS assay for small molecule agonists of the antioxidant response element (ARE) signaling pathway (AID 651741; active = well fitted activation curve with a large enough effect in the signal ratio; the % refers to the signal ratio; note: potency is the fitted concentration of half-maximal effect)
# Summary of the method: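 Beta-lactamase reporter expression driven by the antioxidant response element in HepG2 cells was detected by fluorescence with LiveBLAzer B/G FRET substrate (2 h, room temperature) following 16 h compound treatment at 37 C.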
# [3] = qHTS assay for small molecule disruptors of the mitochondrial membrane potential - 1 hr assay (AID 651754; calls by dose curve; note: nearly all actives have a fitted effect of over 35% in size)
# Summary of the method: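 Read-out: dye fluorescence at 490 nm ex/535 nm em (monomers) and 540 nm ex/590 nm em (aggregates) in HepG2 cells. Compound exposure 1 hr at 37C, followed by 30 min dye loading.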
# [4] = qHTS assay for small molecule disruptors of the mitochondrial membrane potential - 5 hr assay (AID 651755; calls by dose curve; note: nearly all actives have a fitted effect of over 40% in size)
# Summary of the method: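 Seed HepG2 overnight, add compound, incubate 5 hr at 37C and 5% CO2, stain 30 min with Mito-MPS, then measure monomer (490/535 nm) and aggregate (540/590 nm) fluorescence.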
# [5] = target: Peroxisome proliferator-activated receptor alpha (Homo sapiens) (UniProt Q07869); experiment: qHTS assay for small molecule agonists of the peroxisome proliferator-activated receptor alpha (PPARalpha) signaling pathway (AID 651778); details: PathHunter PPARalpha complementation, chemiluminescence, 6 h; stronger effect = higher value
# Chain of Peroxisome proliferator-activated receptor alpha (Homo sapiens) (Q07869 whole entry, looked up): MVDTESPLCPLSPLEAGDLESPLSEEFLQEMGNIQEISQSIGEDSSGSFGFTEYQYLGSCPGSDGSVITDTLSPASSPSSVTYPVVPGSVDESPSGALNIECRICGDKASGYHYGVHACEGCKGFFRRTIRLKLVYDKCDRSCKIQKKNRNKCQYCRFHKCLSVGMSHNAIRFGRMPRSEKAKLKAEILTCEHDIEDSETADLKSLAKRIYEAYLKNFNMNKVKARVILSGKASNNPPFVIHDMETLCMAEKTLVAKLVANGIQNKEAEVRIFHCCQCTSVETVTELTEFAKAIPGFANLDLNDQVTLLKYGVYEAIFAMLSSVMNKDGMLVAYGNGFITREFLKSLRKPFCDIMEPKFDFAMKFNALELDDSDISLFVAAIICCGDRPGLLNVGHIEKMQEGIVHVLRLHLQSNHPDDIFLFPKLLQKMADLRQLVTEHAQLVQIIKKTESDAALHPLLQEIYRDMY
# Summary of the method: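 Cells plated at 2,000/well and held overnight at 37 C, 5% CO2, then compound added by pin tool for 6 hr; after PathHunter detection reagent and 60 min at room temperature, chemiluminescence from enzyme complementation was read.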
# [6] = qHTS for compounds that reverse cellular toxicity of Amyloid beta (A-beta) peptide in yeast: LOPAC Validation Assay (AID 720559)
# Summary of the method: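 Activity is expressed relative to DMSO and an equimolar ferric chloride/clioquinol mix. Compounds were pinned into medium with A-beta-expressing yeast, grown 48 hr at 30 C, then read by absorbance at 600 nm.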
# [7] = target: Arylsulfatase A (Homo sapiens) (UniProt P15289); experiment: qHTS screen for enhancers of Arylsulfatase A (ASA1): LOPAC Validation Assay (AID 720538); note: potency is the fitted concentration of half-maximal effect
# Chain of Arylsulfatase A (Homo sapiens) (P15289 whole entry, looked up): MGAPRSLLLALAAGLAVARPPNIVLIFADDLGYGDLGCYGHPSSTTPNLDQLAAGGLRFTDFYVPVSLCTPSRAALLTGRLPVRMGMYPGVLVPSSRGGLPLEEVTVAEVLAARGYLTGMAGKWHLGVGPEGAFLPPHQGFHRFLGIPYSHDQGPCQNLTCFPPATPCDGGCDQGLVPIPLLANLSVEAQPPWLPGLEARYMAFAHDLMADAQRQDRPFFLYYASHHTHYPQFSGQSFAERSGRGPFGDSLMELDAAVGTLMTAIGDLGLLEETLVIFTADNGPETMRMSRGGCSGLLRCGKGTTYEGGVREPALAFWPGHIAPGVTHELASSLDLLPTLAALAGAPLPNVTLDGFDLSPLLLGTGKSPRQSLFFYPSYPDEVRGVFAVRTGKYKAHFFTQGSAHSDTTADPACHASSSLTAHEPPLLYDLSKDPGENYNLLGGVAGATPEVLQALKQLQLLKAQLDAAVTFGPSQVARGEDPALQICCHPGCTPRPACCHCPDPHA
# Summary of the method: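 First, ASA-I179S fibroblasts from an MLD patient adhered for 6 hrs. Next, compounds were added for 48h. Then pNCS substrate (0.5mM final) with lysis buffer reacted 14h at room temperature before NaOH stop and fluorescence measurement.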
# [8] = target: Nuclear receptor ROR-gamma (Homo sapiens) (UniProt P51449); experiment: qHTS assay for small molecule antagonists of the retinoid-related orphan receptor gamma (ROR-gamma) signaling pathway (AID 651802);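 note: CHO cells with doxycycline-induced ROR-gamma expression; luciferase reporter luminescence driven by ROR response element; series mostly up to about 92 µM; nearly all actives have a fitted effect of over 60% in size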
# Chain of Nuclear receptor ROR-gamma (Homo sapiens) (P51449 whole entry, looked up): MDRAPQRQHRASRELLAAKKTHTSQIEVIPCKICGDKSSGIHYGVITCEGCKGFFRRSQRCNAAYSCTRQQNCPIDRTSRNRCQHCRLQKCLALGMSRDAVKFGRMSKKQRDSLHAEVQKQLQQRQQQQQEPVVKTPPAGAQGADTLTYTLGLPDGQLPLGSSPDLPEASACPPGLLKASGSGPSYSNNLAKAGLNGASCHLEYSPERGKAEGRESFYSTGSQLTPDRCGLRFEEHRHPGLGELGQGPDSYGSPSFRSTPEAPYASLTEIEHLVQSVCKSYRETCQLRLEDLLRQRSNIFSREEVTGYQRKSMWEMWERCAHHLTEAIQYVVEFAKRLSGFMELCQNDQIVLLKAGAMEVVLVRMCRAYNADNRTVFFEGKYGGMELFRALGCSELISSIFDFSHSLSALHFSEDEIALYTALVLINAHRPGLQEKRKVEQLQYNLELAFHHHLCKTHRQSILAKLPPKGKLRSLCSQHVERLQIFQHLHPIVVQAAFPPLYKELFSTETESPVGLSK
# Summary of the method: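 Luciferase read-out: ONE-Glo luminescence after 30 min at room temperature, following 16hr doxycycline induction at 37C, 5% CO2 of CHO cells with TET-inducible ROR and RORE-LUC reporter; decreased luminescence = reduced reporter activity.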
# [9] = qHTS assay for small molecule activators of the p53 signaling pathway (AID 651743; active = well fitted activation curve with a large enough effect in the signal ratio, not every such curve was filed as active; the % refers to the signal ratio; note: series mostly up to about 92 µM); details: HCT-116 p53RE-bla, beta-lactamase FRET ratio, 16 h; activation: stronger effect = higher value
# Summary of the method: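 Here HCT-116 cells with an integrated p53-responsive beta-lactamase gene were incubated with compounds (16 hours, 37 C) after a 5-hour plating period; beta-lactamase activity was detected as fluorescence intensity via B/G FRET substrate.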
structure (smiles),measurement,setting,value
O=C1C=CC(=O)C=C1,Potency,[1],inactive
same,Potency,[2],47.3 µM (active)
same,Potency,[3],inactive
same,Potency,[4],inactive
same,max response,[5],-5.62%
same,outcome,[6],inactive
C[Se]C[C@H](N)C(=O)O,Potency,[1],inactive
same,Potency,[7],inactive
same,outcome,[6],inactive
CC(Cc1ccc(OCC(=O)O)cc1)NCC(O)c1cccc(Cl)c1 (stereo not given),Potency,[1],inactive
same,Potency,[7],inactive
same,outcome,[6],inactive
NNC(=O)c1ccc(O)cc1,Potency,[1],inactive
same,Potency,[7],inactive
same,outcome,[6],inactive
O=c1c2ccccc2[se]n1-c1ccccc1,Potency,[1],inactive
same,Potency,[7],inactive
same,outcome,[6],inactive
NNC(N)=O,Potency,[1],inactive
same,Potency,[3],inactive
same,Potency,[4],inactive
same,max response,[5],-2.31%
same,Potency,[8],inactive
same,Potency,[7],inactive
same,outcome,[6],inactive
NCC(CP(=O)(O)O)c1ccc(Cl)cc1 (stereo not given),Potency,[1],inactive
same,Potency,[7],inactive
same,outcome,[6],inactive
CC(C)(O)[C@@H]1C2OC(=O)[C@@H]1[C@]1(O)C[C@H]3O[C@]34C(=O)O[C@H]2[C@]14C (tested in a mixture with another compound),Potency,[1],inactive
same,Potency,[7],inactive
same,outcome,[6],inactive
C[N+]1(C)CCOC(O)(c2ccc(-c3ccc(C4(O)C[N+](C)(C)CCO4)cc3)cc2)C1 (stereo not given),Potency,[1],inactive
same,Potency,[7],inactive
same,outcome,[6],inactive
CC(=O)c1c(O)c(C)c(O)c(Cc2c(O)c3c(c(C(=O)/C=C/c4ccccc4)c2O)OC(C)(C)C=C3)c1O,Potency,[1],inactive
same,Potency,[7],inactive
same,outcome,[6],inactive
N[C@@H](CCl)C(=O)O,Potency,[1],inactive
same,Potency,[7],inactive
same,outcome,[6],inactive
CO[C@H]1CC=C2CCN3CCC4=C(CC(=O)OC4)[C@]23C1,Potency,[1],inactive
same,Potency,[7],inactive
same,outcome,[6],inactive
CC(N)Cc1c[nH]c2ccc(O)cc12 (stereo not given),Potency,[1],inactive
same,Potency,[7],9.53 µM (active)
same,outcome,[6],inactive
c1ccc2c(c1)[I+]c1ccccc1-2,Potency,[1],inactive
same,Potency,[7],inactive
same,outcome,[6],inactive
C[C@H](N)Cc1cccc(C(F)(F)F)c1,Potency,[1],inactive
same,Potency,[7],inactive
same,outcome,[6],inactive
O=C(O)c1cc[c]([Hg][Cl])cc1,Potency,[1],inactive
same,Potency,[2],30.6 µM (active)
same,activation,[9],10.2%
same,max response,[5],-9.79%
same,Potency,[7],inactive
same,outcome,[6],inactive
CC1(C(=O)O)C2CCC(O2)C1(C)C(=O)O (stereo not given),Potency,[1],inactive
same,Potency,[7],inactive
same,outcome,[6],inactive
CC12NC(Cc3ccccc31)c1ccccc12 (stereo not given),Potency,[1],inactive
same,Potency,[7],inactive
Oc1ccc2c3c1O[C@H]1c4[nH]c5ccccc5c4C[C@@]4(O)C(C2)N(CC2CC2)CCC314 (stereo not given in full),Potency,[1],inactive
C=CCN1CC[C@]23c4c5ccc(O)c4O[C@H]2/C(=N/NC(=O)c2ccccc2)CC[C@@]3(O)[C@H]1C5,Potency,[1],inactive
same,Potency,[7],inactive
same,outcome,[6],inactive
N[C@@]1(C(=O)O)CC[C@@H](C(=O)O)C1,Potency,[1],inactive
same,Potency,[7],inactive
same,outcome,[6],inactive
NC(N)=NOCC[C@H](N)C(=O)O,Potency,[1],inactive
same,Potency,[7],inactive
same,outcome,[6],inactive
NC(Cc1cc(O)c(O)cc1O)C(=O)O (stereo not given),Potency,[1],inactive
same,Potency,[7],16.9 µM (active)
same,outcome,[6],inactive
NC(=O)COc1c(F)cc(SCCNS(=O)(=O)c2ccccc2)cc1F,Potency,[1],inactive
same,Potency,[7],inactive
same,outcome,[6],inactive
COc1ccc2[nH]c3c(c2c1)CCNC3,Potency,[1],inactive
same,Potency,[7],inactive
same,outcome,[6],inactive
COc1cc(CC(C)N)c(OC)cc1I (stereo not given),Potency,[1],inactive
same,Potency,[7],inactive
same,outcome,[6],inactive
NC(CCCCCP(=O)(O)O)C(=O)O (stereo not given),Potency,[1],inactive
same,Potency,[7],inactive
same,outcome,[6],inactive
CC(C)NP(=O)(NC(C)C)OP(=O)(NC(C)C)NC(C)C,Potency,[1],inactive
same,Potency,[7],inactive
same,outcome,[6],inactive
C[N+](C)(C)CC#CCOC(=O)Nc1cccc(Cl)c1,Potency,[1],inactive
same,Potency,[7],inactive
same,outcome,[6],inactive
CN1CC[C@@]2(C)c3cc(O)ccc3N(C)C12 (stereo not given in full),Potency,[1],inactive
same,Potency,[7],inactive
same,outcome,[6],inactive
Cc1c2ccncc2c(C)c2c1[nH]c1ccccc12,Potency,[1],inactive
same,Potency,[7],inactive
same,outcome,[6],inactive
OC1CCCCC1N1CCC(c2ccccc2)CC1 (stereo not given),Potency,[1],inactive
same,Potency,[7],inactive
same,outcome,[6],inactive
Oc1ccc2c3c1O[C@H]1c4oc5ccccc5c4C[C@@]4(O)C(C2)N(CC2CC2)CCC314 (stereo not given in full),Potency,[1],inactive
same,Potency,[7],inactive
same,outcome,[6],inactive
CP(=O)(O)C1=CCNCC1,Potency,[1],inactive
same,Potency,[7],inactive
same,outcome,[6],inactive
N[C@@H](Cn1ccc(=O)[nH]c1=O)C(=O)O,Potency,[1],inactive
same,Potency,[7],inactive
same,outcome,[6],inactive
c1ccc2c(N3CCNCC3)cccc2c1,Potency,[1],inactive
same,Potency,[7],inactive
same,outcome,[6],inactive
CN1CCC(c2c[nH]c3ccc(O)cc23)CC1,Potency,[1],inactive
same,Potency,[7],inactive
same,outcome,[6],inactive
C[N+](C)(C)CC#CCN1CCCC1=O,Potency,[1],inactive
same,Potency,[7],inactive
same,outcome,[6],inactive
CC(C)(C)c1cc(C=C(C#N)C#N)cc(C(C)(C)C)c1O,Potency,[1],inactive
same,Potency,[7],inactive
same,outcome,[6],inactive
NC(Cc1ccc(N(CCCl)CCCl)cc1)C(=O)O (stereo not given),Potency,[1],inactive
same,Potency,[7],inactive
same,outcome,[6],inactive
NCCc1ccc(S(=O)(=O)F)cc1,Potency,[1],inactive
same,Potency,[7],inactive
same,outcome,[6],inactive
